Test results taken from PubChem BioAssay (NCATS).
Inconclusive results are not listed. Values without a mark were called inactive. Calls of active or inactive are those of the source. Calls follow the shape of the dose curve; as a rule, active = well fitted cell-killing curve with a large enough effect; inconclusive = small, poorly fitted or top-dose-only effect, or effect the other way; inactive = no such curve, though single readings can be large or run the other way.

test: Viability qHTS for spleen associated tyrosine kinase inhibitor (SYKi) drug resistant MV4-11 cells (AID 1963824); details: SYKi-resistant MV4-11 viability, CellTiter-Glo, 72 h; series mostly up to 45 µM; viability, % of control: at the top concentration; also: nearly all actives have a fitted effect of over 35% in size
How it was run: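 SYK-inhibitor-resistant MV4-11 AML cells were seeded at 500 per well onto compound and cultured 72 hours (37 °C, 5% CO2). CellTiter-Glo was then added, and after 10 min at room temperature, luminescence gave viability.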
Potency is read from the fitted curve at half-maximal effect.

| Compound | Potency | viability, % of control [%] |
| --- | --- | --- |
| COC(=O)CC(O)CC(O)/C=C/c1c(C)ccc2c1C(OC(C)=O)CC(C)C2 (stereo not drawn) | 1.8 µM (active) | – |
| CCc1ccc(N(CC(C)C)S(=O)(=O)c2ccc(OCC3CCOCC3)c(CO)c2)cc1 | 18.6 µM (active) | – |
| OC(CNCCc1c[nH]c2ccccc12)Cn1c2ccccc2c2ccccc21 (stereo not drawn) | 5.17 µM (active) | – |
| COc1ccc(C[C@H]2COC(=O)[C@@H]2Cc2ccc(O[C@@H]3O[C@H](CO)[C@@H](O)[C@H](O)[C@H]3O)c(OC)c2)cc1OC | 1.42 µM (active) | – |
| Nc1nc2cc(-c3ccc4ncc(C(=O)N5CCOCC5)n4c3)ccc2o1 | 10.5 µM (active) | – |
| CC1=C[C@@H]2[C@H]3[C@@H]4O[C@@](C)(CC[C@H]4O)[C@H]3CC(=O)[C@]23C(=O)N[C@@H](CC(C)C)[C@@H]3[C@@H]1C | 8.05 µM (active) | – |
| CN1CCN(C(=O)c2cc3cc(Cl)ccc3[nH]2)CC1 | 8.2 µM (active) | – |
| COc1ccc(N2CCOCC2)c2sc(NC(=O)N3CCC(C)(O)CC3)nc12 | – | 88.1 |
| CCOC(=O)c1sc(NC(=O)[C@H](C(C)C)n2c(=O)[nH]c3ccccc3c2=O)nc1C | 16.4 µM (active) | – |
| O=C1Cc2c([nH]c3ccc(Br)cc23)-c2ccccc2N1 | 5.8 µM (active) | – |
| Cc1c(CN2CCN(C(=O)C(C)O)CC2)sc2c(N3CCOCC3)nc(-c3cnc(N)nc3)nc12 (stereo not drawn) | 0.366 µM (active) | – |
| N#Cc1ccc2c(c1)CCN(CCC1CCC(NC(=O)c3ccnc4ccccc34)CC1)C2 (stereo not drawn) | 10.3 µM (active) | – |
| CC(C)(C)c1ccc(-c2nc3ccccc3[nH]2)cc1 | 3.99 µM (active) | – |
